Laboratory results published in PubChem BioAssay AID2284125 (EPA ToxCast).
Activity calls are given as the source filed them. Rule for the calls: active = hit-call score of the fitted dose curve at least 0.9, where 1 is the maximum; inactive = score below 0.9.

target: Beta-2 adrenergic receptor (Homo sapiens) (UniProt P07550); test: ERF_FR_GPCR_hADRB2: Eurofins (ERF) G Protein-Coupled Receptor (GPCR) Radioligand Binding LeadHunter Assay for human Adrenoceptor Receptor beta2 Antagonism, conducted at France lab site
Sequence (P07550 whole entry, looked up): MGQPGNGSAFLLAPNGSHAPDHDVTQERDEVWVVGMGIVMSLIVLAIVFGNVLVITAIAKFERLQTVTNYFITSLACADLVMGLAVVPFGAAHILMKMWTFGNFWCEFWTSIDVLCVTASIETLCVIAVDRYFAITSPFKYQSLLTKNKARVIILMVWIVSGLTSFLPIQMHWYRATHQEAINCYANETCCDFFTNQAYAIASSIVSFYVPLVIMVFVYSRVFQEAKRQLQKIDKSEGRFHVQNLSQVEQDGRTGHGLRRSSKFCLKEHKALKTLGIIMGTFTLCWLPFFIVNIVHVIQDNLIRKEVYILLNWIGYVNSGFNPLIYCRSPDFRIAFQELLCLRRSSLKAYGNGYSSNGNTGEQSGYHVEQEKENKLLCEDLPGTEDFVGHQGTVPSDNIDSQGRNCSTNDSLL
Description: ERF_FR_GPCR_hADRB2 is a biochemical, single-readout assay that uses extracted gene-proteins in a cell-free assay. Measurements were taken 2 hour after chemical dosing in a 96-well plate. See beta2 Human Adrenoceptor GPCR Binding (Antagonist Radioligand) Assay, Cerep.ERF_FR_GPCR_hADRB2 is an assay component calculated from the ERF_FR_GPCR_hADRB2 assay. It is designed to measure radioligand binding using a type of binding reporter as detected by scintillation counting with radiometry technology.Data from the assay component ERF_FR_GPCR_hADRB2 was analyzed at the assay endpoint, ERF_FR_GPCR_hADRB2, in the positive analysis fitting direction relative to DMSO as the negative control and baseline of activity. Using a type of binding reporter, loss-of-signal activity can be used to understand changes in binding as they relate to gene ADRB2. To generalize the intended target to other relatable targets, this assay endpoint is annotated to the gpcr intended target family, where the subfamily is adrenoceptor.
Human cells are incubated for 60 minutes in room temprature, using [3H](-)CGP 12177 ligand at 0.3 Kd (nM) with ICI 118551 control inhibitor.Test Sample Requirements: Minimum for 1) Screen: 60 ul of 10 mM stock -OR- 1 mg (pre-weighed) for […] uM final testing. 2) Dose Response: 90 ul of 10 mM stock -OR- 1 mg (pre-weighed) for a top concentration at 10 uM.

| SMILES | outcome | AC50 |
| --- | --- | --- |
| COc1cc(CCC(=O)CC(=O)CCc2ccc(O)c(OC)c2)ccc1O | inactive |  |
| O=C(/C=C/c1ccc(O)cc1)CC(=O)/C=C/c1ccc(O)cc1 |  | 3.68 µM (active) |
